Results from PubChem BioAssay.
Inconclusive results are not listed. Active and inactive are the calls of the source. Cut-off read from the data, not from the text of the source: active = fluorescence slope change above about 50%; inconclusive = mostly about 31% to 49%; inactive = weaker than that.

target: ATP-dependent translocase ABCB1 (Homo sapiens) (UniProt P08183); assay: MDR1 (ABCB1) efflux transporter inhibition, cell-based (AID 377); conditions: MDR1-expressing cells, fluorescent substrate accumulation slope; stronger effect = higher value; concentration not given here
Sequence (P08183 whole entry, looked up): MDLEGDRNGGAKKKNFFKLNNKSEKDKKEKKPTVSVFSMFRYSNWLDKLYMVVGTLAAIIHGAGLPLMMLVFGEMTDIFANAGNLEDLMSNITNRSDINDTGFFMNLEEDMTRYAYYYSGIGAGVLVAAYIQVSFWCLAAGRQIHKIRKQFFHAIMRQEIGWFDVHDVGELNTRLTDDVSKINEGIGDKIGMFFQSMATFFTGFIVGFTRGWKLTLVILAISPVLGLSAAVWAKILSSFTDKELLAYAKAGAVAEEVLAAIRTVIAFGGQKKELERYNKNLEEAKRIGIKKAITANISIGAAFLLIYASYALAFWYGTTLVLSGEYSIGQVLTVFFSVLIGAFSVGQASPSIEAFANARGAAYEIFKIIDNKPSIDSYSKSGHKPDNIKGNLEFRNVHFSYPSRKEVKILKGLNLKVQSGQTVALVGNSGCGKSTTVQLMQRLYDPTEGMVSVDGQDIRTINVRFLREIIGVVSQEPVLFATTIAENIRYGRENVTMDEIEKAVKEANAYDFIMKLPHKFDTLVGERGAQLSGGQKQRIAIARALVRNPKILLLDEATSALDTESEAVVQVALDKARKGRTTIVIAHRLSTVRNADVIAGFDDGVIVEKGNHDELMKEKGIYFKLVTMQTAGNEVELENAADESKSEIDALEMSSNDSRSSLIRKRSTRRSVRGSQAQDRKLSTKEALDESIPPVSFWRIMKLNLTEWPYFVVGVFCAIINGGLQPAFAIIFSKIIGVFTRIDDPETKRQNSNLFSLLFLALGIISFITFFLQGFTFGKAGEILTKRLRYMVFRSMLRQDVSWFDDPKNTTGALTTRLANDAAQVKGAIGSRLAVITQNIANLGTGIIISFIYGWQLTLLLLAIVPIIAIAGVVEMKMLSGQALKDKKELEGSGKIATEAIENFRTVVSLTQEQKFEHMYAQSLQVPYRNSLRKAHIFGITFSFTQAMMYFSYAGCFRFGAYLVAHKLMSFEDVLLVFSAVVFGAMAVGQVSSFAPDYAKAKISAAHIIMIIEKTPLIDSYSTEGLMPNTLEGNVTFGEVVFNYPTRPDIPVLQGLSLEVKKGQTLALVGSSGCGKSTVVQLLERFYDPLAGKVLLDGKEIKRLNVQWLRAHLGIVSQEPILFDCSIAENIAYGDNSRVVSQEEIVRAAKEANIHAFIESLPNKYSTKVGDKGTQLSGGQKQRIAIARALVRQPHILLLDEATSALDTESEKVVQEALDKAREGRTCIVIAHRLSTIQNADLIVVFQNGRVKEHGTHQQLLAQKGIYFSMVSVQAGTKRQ

Compound | fluorescence slope change
CC(C)(C)c1ccc(C(O)CCCN2CCC(C(O)(c3ccccc3)c3ccccc3)CC2)cc1 (centres undefined) | 182% (active)
O=C(O)COCCN1CCN(C(c2ccccc2)c2ccc(Cl)cc2)CC1 (centres undefined) | 28.7% (inactive)
Cc1ccc(/C(=C\CN2CCCC2)c2ccccn2)cc1 | 91.4% (active)
CC(C)(C)CC(C)(C)c1ccc(OCCOCC[N+](C)(C)Cc2ccccc2)cc1 | 152% (active)
O=C(O)c1cn(C2CC2)c2cc(N3CCNCC3)c(F)cc2c1=O | 54.5% (active)

tested on: not listed separately; assay: polyglutamine-triggered caspase-3 activation inhibitors, cell-based (AID 1583); conditions: polyglutamine-induced caspase-3 activation, cell assay; stronger effect = higher value;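 tested at 10 µM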

Compound | inhibition [%]
CC(C)(C)c1ccc(C(O)CCCN2CCC(C(O)(c3ccccc3)c3ccccc3)CC2)cc1 (centres undefined) | 70.6
Cc1ccc(/C(=C\CN2CCCC2)c2ccccn2)cc1 | 21.1
CC(C)(C)CC(C)(C)c1ccc(OCCOCC[N+](C)(C)Cc2ccccc2)cc1 | 70.8
O=C(O)c1cn(C2CC2)c2cc(N3CCNCC3)c(F)cc2c1=O | 8.05
